Inconclusive results are not listed. Entries that show only a call come without a potency. Activity calls are given as the source filed them. Calls come from the whole dose curve.
Experiment: p53 small molecule agonists, cell-based qHTS assay with human liver microsomes (AID 1963577)
Conditions: HCT-116 p53RE-bla with human liver microsomes, ratio, 16 h; series mostly up to 66 µM
Text: National Center for Advancing Translational Sciences [NCATS]
Division of Preclinical Innovation [DPI]
U.S. Environmental Protection Agency [EPA]
National Institutes of Environmental Health Sciences [NIEHS]
National Toxicology Program [NTP]
U.S. Food and Drug Administration [FDA]
p53, a tumor suppressor protein, is activated following cellular insult, including DNA damage and other cellular stresses. The activation of p53 regulates cell fate by inducing DNA repair, cell cycle arrest, apoptosis, or cellular senescence. The activation of p53, therefore, is a good indicator of DNA damage and other cellular stresses. […] The activation of the reporter gene under culture conditions can be detected by fluorescence intensity.
Tox21 Assay Protocol Summary:
The p53RE-bla cells were dispensed at 4,000cells/3ul/well in 1536-well black-clear bottom plates. After the assay plates were incubated at 37 C, 5% CO2 incubator for 5 hours, 23 nL of compounds dissolved in DMSO, positive controls or DMSO only was transferred to the assay plate. Following compound addition, 3 uL of human liver microsomes (XenoTech, Kansas City, KS) at final concentration of 0.5 mg/mL and 1uL of Beta-Nicotinamide adenine dinucleotide 2-phosphate (NADPH) at final concentration of 0.5 mg/mL were transferred to the assay plate. The plates were incubated at 37 C for 16 hours. 1 uL of LiveBLAzer detection mixture was added to each well and the plates were incubated at room temperature in the dark for 2 h.
In the case of OC[C@@H](O)[C@H](O)[C@H](O)[C@@H](O)CO, the Potency was “inactive”.
In the case of C=C(C)C(=O)OCCOC(=O)C(=C)C, the Potency was “inactive”.
With COc1ccc(CCC(C)=O)cc1 the Potency was “inactive”.
With CCCCCCCCCCCC[N+](C)(C)C the Potency was “inactive”.
In the case of S=c1nc[nH]c2nc[nH]c12, the Potency was “inactive”.
With CN(N=O)C(=O)N[C@@H]1[C@@H](O)[C@H](O)[C@@H](CO)O[C@@H]1O the Potency was “inactive”.
In the case of CCCCCCC=O, the Potency was “inactive”.
In the case of C=C[C@@]1(C)CC(=O)[C@]2(O)[C@@]3(C)[C@@H](O)CCC(C)(C)[C@@H]3[C@H](O)[C@H](OC(C)=O)[C@@]2(C)O1, the Potency was “inactive”.
In the case of O=Cc1ccc(CO)o1, the Potency was “inactive”.
With O=C1O[C@H]([C@H](O)CO)C(O)=C1O the Potency was “inactive”.
In the case of COCC(=O)O, the Potency was “inactive”.
With CC1(C)O[C@@H]2C[C@H]3[C@@H]4CCC5=CC(=O)C=C[C@]5(C)[C@@]4(F)[C@@H](O)C[C@]3(C)[C@]2(C(=O)CO)O1 the Potency was “inactive”.
For C=C(C)CC(C)(C)C, the Potency was “inactive”.
With C#C[C@]1(O)CC[C@H]2[C@@H]3CCc4cc(O)ccc4[C@H]3CC[C@@]21C the Potency was “inactive”.
For C=C(C)C(=O)OCC(C)C, the Potency was “inactive”.
For OC[C@H]1O[C@@H](Oc2ccc(O)cc2)[C@H](O)[C@@H](O)[C@@H]1O, the Potency was “inactive”.
With OC[C@@H](O)[C@@H](O[C@@H]1O[C@H](CO)[C@H](O)[C@H](O)[C@H]1O)[C@H](O)[C@@H](O)CO the Potency was “inactive”.
In the case of COCC(C)N (stereo not given), the Potency was “inactive”.
With CC(C)CCCCCCCOC(=O)CCCCC(=O)OCCCCCCCC(C)C the Potency was “inactive”.
For CC(C)=CCl, the Potency was “inactive”.
For CCOCCOCCO, the Potency was “inactive”.
With Nc1ccc(S(=O)(=O)c2ccc(N)cc2)cc1 the Potency was “inactive”.
With C=CCNCC=C the Potency was “inactive”.
For CCCC(C)=O, the Potency was “inactive”.
With O=[N+]([O-])c1cccc(Cl)c1 the Potency was “inactive”.
In the case of CCCCC(CC)COC(=O)/C=C\C(=O)OCC(CC)CCCC (stereo not given), the Potency was “inactive”.
With CC(=O)OC[C@H]1O[C@@](COC(C)=O)(O[C@H]2O[C@H](COC(C)=O)[C@@H](OC(C)=O)[C@H](OC(C)=O)[C@H]2OC(C)=O)[C@@H](OC(C)=O)[C@@H]1OC(C)=O the Potency was “inactive”.
For Brc1nc2ccccc2s1, the Potency was “inactive”.
With COC(=O)CCCCC(=O)OC the Potency was “inactive”.
In the case of CC1=CC(C)(C)Nc2ccccc21, the Potency was “inactive”.
With COCCOC(=O)c1ccccc1C(=O)OCCOC the Potency was “inactive”.
For O=C(O)CC(O)C(=O)O (stereo not given), the Potency was “inactive”.
In the case of Clc1cc(Cl)c(Cl)cc1Cl, the Potency was “inactive”.
With CCCCCCCCCCCCOC(=O)c1cc(O)c(O)c(O)c1 the Potency was “inactive”.
In the case of O=C(O)Cc1cccc2ccccc12, the Potency was “inactive”.
In the case of Fc1ccc(Br)cc1, the Potency was “inactive”.
With C=C(C)C(=O)OCCC[Si](OC)(OC)OC the Potency was “inactive”.
For CCCCCCCCC(=O)O, the Potency was 39.5 µM (active).
With Cc1cc(C)nc(NS(=O)(=O)c2ccc(N)cc2)n1 the Potency was “inactive”.
With Nc1ccc(O)c(C(=O)O)c1 the Potency was “inactive”.

From PubChem BioAssay (Tox21)
Potency is the fitted concentration of half-maximal effect.
